Experimental data published in PubChem BioAssay (EPA / NIEHS).
Records with an inconclusive call do not appear. Calls of active or inactive are those of the source. How the source made its calls, unless noted: active means hit-call score of the fitted dose curve at least 0.9, where 1 is the maximum; inconclusive means response in the unintended direction; inactive means score below 0.9.

Experiments:
[1] = TOX21_p53_BLA_p2_viability: Viability Assessment in the Tox21 HCT-116 p53 Agonism Beta-lactamase Assay, Phase 2 (AID 2283591);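 further: compound exposure lasted 16 h at 37 °C; actives lower the ATP signal meaning cytotoxicity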
Method in brief: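 HCT116 p53-bla cells, 4000/well, dosed after 5 h plating (217-fold dilution of DMSO stocks) and incubated 16 h at 37C. Viability taken as cellular ATP by CellTiter-Glo luminescence after 30 min RT; signal loss marks cytotoxicity.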

[2] = molecular target: Cellular tumor antigen p53 (Homo sapiens) (UniProt P04637); assay: TOX21_p53_BLA_p2_ratio: Tox21 HCT-116 p53 Agonism Beta-lactamase Assay, Ratio, Phase 2 (AID 2283592)
Chain of Cellular tumor antigen p53 (Homo sapiens) (P04637 whole entry, looked up): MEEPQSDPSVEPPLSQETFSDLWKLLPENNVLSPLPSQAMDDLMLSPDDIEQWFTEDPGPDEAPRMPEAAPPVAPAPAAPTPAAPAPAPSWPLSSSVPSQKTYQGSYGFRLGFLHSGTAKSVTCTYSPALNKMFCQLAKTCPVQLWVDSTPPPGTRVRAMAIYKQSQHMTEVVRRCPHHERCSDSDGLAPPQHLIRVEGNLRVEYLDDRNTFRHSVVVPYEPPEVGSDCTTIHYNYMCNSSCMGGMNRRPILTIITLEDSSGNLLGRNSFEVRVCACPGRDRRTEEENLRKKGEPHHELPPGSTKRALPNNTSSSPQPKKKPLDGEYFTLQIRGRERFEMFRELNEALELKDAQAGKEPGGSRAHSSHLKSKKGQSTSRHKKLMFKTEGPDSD
Method in brief: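 Human colon HCT116 cells with an inducible p53 beta-lactamase reporter are exposed to test chemicals for 16 h at 37C. Reporter induction is read as the 460/530 nm emission ratio after CCF4-AM loading, normalized to DMSO.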

[3] = TOX21_p53_BLA_p3_viability: Viability Assessment in the Tox21 HCT-116 p53 Agonism Beta-lactamase Assay, Phase 3 (AID 2283593);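 further: cells exposed to compound for 16 h before reading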
Method in brief: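 HCT116 cells, 4000/well, dosed 5 h after plating by pin transfer (217-fold dilution from DMSO stock) and incubated 16 h at 37C, 5% CO2. Viability read as ATP luminescence with CellTiter-Glo after 30 min at room temperature.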

[4] = molecular target: Cellular tumor antigen p53 (Homo sapiens) (UniProt P04637); assay: TOX21_p53_BLA_p3_ratio: Tox21 HCT-116 p53 Agonism Beta-lactamase Assay, Ratio, Phase 3 (AID 2283596)
Method in brief: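 HCT116 p53-bla cells (4000/well) given compound in DMSO (217-fold dilution) after 5 h, incubated 16 h at 37C. CCF4-AM substrate 2 h at room temperature; 460/530 nm emission ratio, gain fitted against DMSO.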

[5] = molecular target: Cellular tumor antigen p53 (Homo sapiens) (UniProt P04637); assay: TOX21_p53_BLA_p5_ratio: Tox21 HCT-116 p53 Agonism Beta-lactamase Assay, Ratio, Phase 5 (AID 2283599)
Method in brief: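 HCT-116 p53-bla cells (4000/well) plated 5 h, dosed with compound (217-fold DMSO dilution) for 16 h at 37 C; CCF4-AM substrate 2 h at room temperature. Activity is the 460/530 nm emission ratio (405 nm excitation), fitted in gain-of-signal direction versus DMSO.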

[6] = TOX21_p53_BLA_p5_viability: Viability Assessment in the Tox21 HCT-116 p53 Agonism Beta-lactamase Assay, Phase 5 (AID 2283600)
Method in brief: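 Seeded cells (4000/well) settle 5 h before compound addition. Plates then incubate 16 h at 37C, receive FRET substrate for 2 h, and finally CellTiter-Glo, with luminescence measured after a 30 min room-temperature incubation.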

[7] = molecular target: Cellular tumor antigen p53 (Homo sapiens) (UniProt P04637); assay: TOX21_p53_BLA_p4_ratio: Tox21 HCT-116 p53 Agonism Beta-lactamase Assay, Ratio, Phase 4 (AID 2283601)
Method in brief: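 HCT-116 p53 beta-lactamase reporter cells (4000/well) preincubated 5 h, then compound (217-fold dilution of DMSO stock) for 16 h at 37C. CCF4-AM substrate added 2 h at room temperature; 460/530 nm emission ratio fitted upward versus DMSO.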

[8] = CCTE_Harrill_HTTr_Viability_MCF7: CCTE's 6-hour Cell Viability Assessment for the High-Throughput Transcriptomics (HTTr) Platform, in MCF-7 cells cultured in DMEM + 10% fetal bovine serum, Harrill Lab (AID 2284010; active means hit-call score of the fitted dose curve at least 0.9, where 1 is the maximum; inactive means score below 0.9)
Method in brief: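 Cells were dosed with chemicals in an eight-point dilution series, imaged 6 hours later for propidium iodide uptake, and the endpoint was analyzed by bidirectional fitting against DMSO as negative control.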

[9] = CCTE_Harrill_HTTr_Apoptosis_MCF7: CCTE's 6-hour Apoptosis Assessment for the High-Throughput Transcriptomics (HTTr) Platform, in MCF-7 cells cultured in DMEM + 10% fetal bovine serum, Harrill Lab (AID 2284011; active means hit-call score of the fitted dose curve at least 0.9, where 1 is the maximum; inactive means score below 0.9)
Method in brief: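 Apoptosis in MCF-7 cells grown in DMEM with 10% fetal bovine serum was scored after a six hour exposure by high content imaging of caspase-3/7 activation (CellEvent Caspase 3/7 Green), with DMSO serving as negative control and baseline.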

[10] = molecular target: THRB (gene 7068) (UniProt P10828); assay: TOX21_TRB_BLA_Antagonist_Followup_ratio: Tox21 Thyroid Hormone Receptor beta Antagonism Beta-lactamase (BLA) Follow-Up Assay, Ratio (AID 2283958)
Chain of THRB (gene 7068) (P10828 whole entry, looked up, the tested form may be a part): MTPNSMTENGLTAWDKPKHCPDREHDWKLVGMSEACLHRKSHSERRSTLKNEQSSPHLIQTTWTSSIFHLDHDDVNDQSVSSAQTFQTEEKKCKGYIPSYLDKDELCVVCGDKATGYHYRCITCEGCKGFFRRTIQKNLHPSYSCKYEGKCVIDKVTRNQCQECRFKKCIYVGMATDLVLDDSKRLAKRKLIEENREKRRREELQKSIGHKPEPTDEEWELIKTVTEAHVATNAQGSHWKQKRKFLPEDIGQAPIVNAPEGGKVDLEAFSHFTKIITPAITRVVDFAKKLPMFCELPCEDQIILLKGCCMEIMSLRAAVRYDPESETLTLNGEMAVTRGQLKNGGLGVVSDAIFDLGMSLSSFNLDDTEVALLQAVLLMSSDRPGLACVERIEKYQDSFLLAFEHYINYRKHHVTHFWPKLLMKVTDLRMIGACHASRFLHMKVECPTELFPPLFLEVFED
Method in brief: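 HEK293T TRb-bla (GAL4 DBD + hTRβ LBD), 2% cs-FBS phenol red-free DMEM, 5 h attach; cpds 11-pt triplicate, 18 h 37C; CCF4-AM 2 h RT; 460/530 ratio vs DMSO; CellTiter-Glo viability same wells.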

[11] = molecular target: THRB (gene 7068) (UniProt P10828); assay: TOX21_TRB_COA_Antagonist_Followup_ratio: Tox21 Thyroid Hormone Receptor beta Antagonism through Coactivator Recruitment Follow-Up Assay, Ratio (AID 2283967)
Method in brief: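 Cell-free TR-FRET: GST-TRb LBD (5.0 nM) with fluorescein-SRC-2 peptide (200 nM) and Tb anti-GST antibody (2 nM), 0.10% BSA. 520:495 nm emission ratio normalized to DMSO (0%) and T3 (100%).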

[12] = TOX21_TR_RXR_BLA_Antagonist_Followup_viability: Viability Assessment in the Tox21 Thyroid Hormone Receptor beta Retinoid X Receptor alpha (RXRa) Antagonism Beta-lactamase (BLA) Follow-Up Assay (AID 2283979)
Method in brief: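 RXRa-bla HEK293T cells (2,500/well, phenol red-free DMEM, 2% charcoal-stripped FBS) were attached 5 h, then exposed to compounds at 11 concentrations in triplicate for 16 h at 37C. Viability measured by CellTiter-Glo ATP luminescence, bidirectional fitting versus DMSO.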

[13] = CCTE_Harrill_HTTr_CellCount_MCF7: CCTE's Cell Proliferation Assessment for the High-Throughput Transcriptomics (HTTr) Platform, Harrill Lab (AID 2284012);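 further: count of Hoechst-stained nuclei per well by high-content imaging in MCF-7 cells; cells exposed to compound for six hours; intended direction is loss of nuclei count meaning fewer cells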
Method in brief: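 Chemicals in eight-point dilution series are added to MCF-7 cells for six hours, nuclei are stained with Hoechst and imaged, and per-well nuclei counts are fitted in both directions relative to DMSO controls.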

Measured: AC50

COc1ccc(-c2ccc3cc(C(=O)O)ccc3c2)cc1C12CC3CC(CC(C3)C1)C2
inactive: [1] | [2] | [6] | [7]
active: [3] 3.62 µM | [4] 2.12 µM | [5] 6.67 µM

C#CCN(C)Cc1ccccc1
not listed: [6] | [10] | [11] | [12] | [13]
inactive: all other assays above

Cc1ccc([N+](=O)[O-])c(N)c1
inactive: [1] | [2] | [3] | [4] | [5] | [7]

CCCCCCCCCCCCCCCC(=O)OC(C)C
inactive: [1] | [2] | [3] | [4] | [5] | [7]

N=C(N)c1ccc2cc(OC(=O)c3ccc(N=C(N)N)cc3)ccc2c1
inactive: [1] | [2] | [3] | [4] | [6]

OCC(CO)N[C@H]1C[C@](O)(CO)[C@@H](O)[C@H](O)[C@H]1O
inactive: [1] | [2] | [3] | [4] | [6]

COC1=C(C(=O)O)N2C(=O)[C@@H](NC(=O)[C@H](N)C3=CCC=CC3)[C@H]2SC1
inactive: [1] | [2] | [3] | [4] | [5] | [7]

CC(=O)CC(C)=O
inactive: [1] | [2] | [3] | [4] | [6]

O=C1c2ccccc2C(=O)c2cc(O)ccc21
inactive: [1] | [3] | [4] | [5]
active: [2] 37.8 µM | [7] 42.5 µM

O=C1CCC(=O)N1CO
inactive: [1] | [2] | [3] | [4] | [5] | [7]

CC(=O)Nc1ccn(C2COC(COC(=O)c3ccccc3)O2)c(=O)n1 (stereo unspecified)
active: [2] 5.44 µM | [4] 11.7 µM
not listed: [6] | [8] | [9] | [13]
inactive: all other assays above

[O]=[Zr]
inactive: [1] | [2] | [3] | [4] | [6]

O=[N+]([O-])c1ccc(Oc2ccc(N=C=S)cc2)cc1
active: [2] 12.9 µM | [4] 8.52 µM | [5] 10.8 µM | [7] 13.4 µM
inactive: [1] | [3]

Cc1cccc(Nc2ncccc2C(=O)O)c1C
inactive: [1] | [2] | [3] | [4] | [5] | [7]

FC(F)(F)C(F)(F)C(F)(F)C(F)(F)C(F)(F)C(F)(F)C(F)(F)C(F)(F)Br
inactive: [1] | [2] | [3] | [4] | [5] | [7]

C(=C/c1ccccc1)/c1ccccc1
inactive: [1] | [2] | [3] | [4] | [6]

COc1cccc(Br)c1
inactive: [1] | [2] | [3] | [4] | [5] | [7]

CN1CCN(c2c(F)cc3c(=O)c(C(=O)O)cn(CCF)c3c2F)CC1
inactive: [1] | [2] | [3] | [4] | [5] | [7]

CCN(CC)CCC(=O)N1c2ccccc2Sc2ccc(Cl)cc21
inactive: [1] | [2] | [3] | [4] | [5] | [7]

O=C(OOC(=O)c1ccccc1)c1ccccc1
not listed: [10] | [11] | [12]
inactive: all other assays above

CO[C@@]1(NC(=O)CSCC#N)C(=O)N2C(C(=O)O)=C(CSc3nnnn3C)CS[C@@H]21
inactive: [1] | [2] | [3] | [4] | [5] | [7]

CCCCC(C)C(=O)O (stereo unspecified)
inactive: [1] | [2] | [3] | [4] | [5] | [7]

CCC1(CO)COCOC1
inactive: [1] | [2] | [3] | [4] | [5] | [7]

CC(=O)OC1CCC(C(C)(C)C)CC1 (stereo unspecified)
inactive: [1] | [2] | [3] | [4] | [5] | [7]

Nc1c(Br)cc(Br)cc1CNC1CCC(O)CC1 (stereo unspecified)
inactive: [1] | [2] | [3] | [4] | [5] | [7]

COc1cc(OC)c(C(=O)CCCN2CCCC2)c(OC)c1
not listed: [10] | [11] | [12] | [13]
inactive: all other assays above

COC(=O)N/N=C/c1c[n+]([O-])c2ccccc2[n+]1[O-]
inactive: [1] | [2] | [3] | [4] | [5] | [7]

FC(F)(F)C(Cl)Br (stereo unspecified)
inactive: [1] | [2] | [3] | [4] | [5] | [7]

CC(C)(O)C#CC(C)(C)O
inactive: [1] | [2] | [3] | [4] | [6]
